From PubChem BioAssay come the findings set out here.

A number with no mark means an inactive call. Active and inactive are the calls of the source.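 The calls were made as follows, unless noted: active = mean inhibition above 46.5%, the solvent-only control mean plus 3 SD; inactive = the rest.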

In assay [1] the test system is transactivating tegument protein VP16 (Human herpesvirus 1). Description: VP16 transactivation reporter inhibitors, counter-screen for SRC2 inhibitor project, cell-based, luminescence, single concentration (AID 652007; in the data active = inhibition above about 36%). The settings on record: cell-based VP16 transactivation luciferase reporter, at 8.9 µM, hits give high values.
The target in assay [2] is Nuclear receptor coactivator 2 (Homo sapiens) (UniProt Q15596). Briefly: SRC2 coactivator transcriptional activity inhibitors, confirmation, cell-based, luminescence, HEK293, triplicate (AID 652008).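 Also: 0% = DMSO-treated cells and 100% = Gossypol at 36 µM.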 The settings on record: HEK293 GAL4-SRC2 luciferase reporter, at 8.9 µM, hits give high values.
Sequence of Nuclear receptor coactivator 2 (Homo sapiens) (Q15596 whole entry, looked up, the tested form may be a part): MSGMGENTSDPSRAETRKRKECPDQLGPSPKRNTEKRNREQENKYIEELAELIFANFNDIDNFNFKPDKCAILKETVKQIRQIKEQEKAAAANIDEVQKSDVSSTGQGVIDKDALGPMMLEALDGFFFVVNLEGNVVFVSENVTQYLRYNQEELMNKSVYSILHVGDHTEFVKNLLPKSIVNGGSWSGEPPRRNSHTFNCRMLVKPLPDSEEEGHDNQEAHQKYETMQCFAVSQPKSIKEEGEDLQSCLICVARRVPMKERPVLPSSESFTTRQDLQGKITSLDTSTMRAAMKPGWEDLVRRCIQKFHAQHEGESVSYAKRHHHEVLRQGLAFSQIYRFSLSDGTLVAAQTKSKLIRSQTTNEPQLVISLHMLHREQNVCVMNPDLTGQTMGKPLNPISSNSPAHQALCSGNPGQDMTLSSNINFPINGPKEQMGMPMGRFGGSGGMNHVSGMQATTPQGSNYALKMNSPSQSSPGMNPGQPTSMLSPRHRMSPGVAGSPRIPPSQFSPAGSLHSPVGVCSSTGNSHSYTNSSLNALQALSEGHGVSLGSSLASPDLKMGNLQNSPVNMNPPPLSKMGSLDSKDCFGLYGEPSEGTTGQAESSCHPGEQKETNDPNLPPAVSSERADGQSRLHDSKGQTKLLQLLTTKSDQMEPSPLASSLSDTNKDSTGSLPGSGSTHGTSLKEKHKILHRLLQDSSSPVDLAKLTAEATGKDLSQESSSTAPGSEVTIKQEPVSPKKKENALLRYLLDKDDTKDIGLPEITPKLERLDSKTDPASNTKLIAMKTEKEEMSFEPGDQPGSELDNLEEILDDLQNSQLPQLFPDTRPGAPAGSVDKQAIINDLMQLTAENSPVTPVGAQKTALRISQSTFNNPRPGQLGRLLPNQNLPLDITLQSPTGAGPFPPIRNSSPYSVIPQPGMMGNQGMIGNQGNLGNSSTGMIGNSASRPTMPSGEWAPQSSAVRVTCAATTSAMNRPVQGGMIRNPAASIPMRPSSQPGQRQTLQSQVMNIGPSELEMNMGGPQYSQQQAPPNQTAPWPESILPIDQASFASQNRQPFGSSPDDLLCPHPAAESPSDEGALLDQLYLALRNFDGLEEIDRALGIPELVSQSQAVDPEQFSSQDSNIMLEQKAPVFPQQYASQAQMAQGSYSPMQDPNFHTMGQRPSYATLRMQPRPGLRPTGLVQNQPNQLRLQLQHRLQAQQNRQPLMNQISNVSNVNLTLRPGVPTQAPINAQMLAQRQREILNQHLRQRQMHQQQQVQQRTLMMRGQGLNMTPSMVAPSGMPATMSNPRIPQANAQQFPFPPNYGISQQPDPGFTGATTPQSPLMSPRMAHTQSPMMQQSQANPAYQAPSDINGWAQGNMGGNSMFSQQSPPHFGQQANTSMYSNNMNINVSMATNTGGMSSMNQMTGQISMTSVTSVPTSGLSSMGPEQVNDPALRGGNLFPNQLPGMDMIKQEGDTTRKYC

Regarding `COc1cc(F)ccc1-c1csc(C(O)c2ccc(F)c(F)c2)n1` (centres undefined), the inhibition is -3.93% in assay [1] and 10.6% in assay [2].

`Cc1ccc(C)c(NS(=O)(=O)c2cc(C(=O)NCCSC3CCCCC3)ccc2C)c1`: the inhibition is -17.6% in assay [1] and 3.68% in assay [2].

Consider `O=C1N[C@@H](Cc2ccccc2)C(=O)N2[C@H]1CSCCS2(=O)=O`, for which the inhibition in assay [1] was -5.16%; in assay [2] it was -25.1%.

For the compound `Cc1ccc2cc(CN(Cc3ccco3)S(=O)(=O)c3c(C)ccc4nsnc34)c(=O)[nH]c2c1`, the inhibition in assay [1] was 26.5%; in assay [2] it was 14.2%.

`COc1ccc(-n2c(-c3ccccc3)c[n+]3c2CCC3)cc1`: the inhibition is 6.63% in assay [1] and 36% in assay [2].

Turning to `Cc1cc(Br)ccc1NC(=O)CN(C)C(=O)C1CCN(c2ncnc3sc(C)c(C)c23)CC1`, the inhibition in assay [1] was 12.9%; in assay [2], 23%.

In the case of `Cn1nnnc1Sc1ncnc2scc(-c3ccc(C(F)(F)F)cc3)c12`, the inhibition is 35.2% in assay [1] and 44.4% in assay [2].

For the compound `CCOc1ccc(-c2nc(CSCC(=O)NC3CCN(Cc4ccccc4)CC3)c(C)o2)cc1`, the inhibition is 8.65% in assay [1] and 19.7% in assay [2].

With `CCCOc1ccc(C(=O)C(CN2CCOCC2)c2ccccc2)cc1` (centres undefined), the inhibition in assay [1] is 14%; in assay [2], 53.9% (active).

With `CC(=O)c1ccc(OCCCC(=O)Nc2ccc(C)c(S(=O)(=O)N3CCCCC3)c2)cc1`, the inhibition in assay [1] is -1.11%; in assay [2], -2.06%.

For the compound `O=S(=O)(c1ccc2c(c1)OCCO2)N1CCN(c2ncnc3sccc23)CC1`, the results for the inhibition in assay [1] and in assay [2] were 6.15% and 36.6%, respectively.

Consider `O=C(COC(=O)c1cc(S(=O)(=O)N2CCOCC2)ccc1F)NCc1ccc2c(c1)OCO2`, for which the values for the inhibition in assay [1] and in assay [2] were -10.1% and -5.62%, respectively.

`COc1cc2[nH]c3c(=O)n4c(nc3c2cc1OC)SCCC4`: the values for the inhibition in assay [1] and in assay [2] were -66.2% and 13.4%, respectively.

Consider `Nc1ccc2oc(-c3cccc4ccccc34)nc2c1`, for which the inhibition in assay [1] is 38.3% (active); in assay [2], 48.8% (active).

On to `CC(=O)c1c(C)[nH]c(C(=O)Nc2ccc(N3CCCCCC3)cc2)c1C`, for which the results for the inhibition in assay [1] and in assay [2] were -41.5% and 19.9%, respectively.

On to `CS(=O)(=O)N1CCC(C(=O)NCc2ccccc2)CC1`, for which the values for the inhibition in assay [1] and in assay [2] were -4.73% and -13.2%, respectively.

Consider `Cc1ccc(S(=O)(=O)CC(=O)N(CCCN(C)C)c2nc3ccc(C)cc3s2)cc1`, for which the inhibition is -1.57% in assay [1] and 15.1% in assay [2].

For the compound `Cc1c(Cl)sn(-c2ccc(Cl)cc2)c1=O`, the inhibition was 76.3% (active) in assay [1] and 93.4% (active) in assay [2].

Take `COC(=O)[C@H]1[C@@H](O)[C@@]2(O)c3c(OC)cc(OC)cc3O[C@@]2(c2ccc(OC)cc2)[C@@H]1c1ccc(F)cc1`: the figures for the inhibition in assay [1] and in assay [2] were 32.4% and 51.4% (active), respectively.

With `O=C(N/N=C\c1cc(Br)c(Br)o1)C1COc2ccccc2O1` (centres undefined), the inhibition in assay [1] is -16.1%; in assay [2] it was -4.84%.

With `C=CCN(CC=C)C(=O)c1cccc(S(=O)(=O)N2c3ccccc3CC2C)c1` (centres undefined), the inhibition in assay [1] is 24.9%; in assay [2], 28.7%.

For the compound `COc1ccc(-c2nnn(CC(=O)N(Cc3cccs3)C(C)C(=O)NCCC(C)C)n2)cc1OC` (centres undefined), the inhibition in assay [1] was -10.9%; in assay [2] it was 9.41%.

For `COc1ccc(CNC(=O)COC(=O)/C=C/c2cccc(Br)c2)cc1OC`, the values for the inhibition in assay [1] and in assay [2] were -0.64% and -19.4%, respectively.

For `COc1ccc(/C=C2/SC(=S)N(CCCC(=O)N3CCN(C)CC3)C2=O)cc1`, the inhibition was 8.95% in assay [1] and 2.01% in assay [2].

For the compound `O=C(NCCCN1CCN(c2ccccc2)CC1)C1CCCN(c2ncnc3c2nc2n3CCCCC2)C1` (centres undefined), the inhibition is 6.18% in assay [1] and -21.6% in assay [2].

Consider `O=C(CCl)N(Cc1cc(=O)[nH]c2ccccc12)c1ccccc1`, for which the inhibition was 38.6% (active) in assay [1] and 50.5% (active) in assay [2].

On to `Cc1cccc(N(Cc2cc(=O)[nH]c3ccccc23)C(=O)CCl)c1`, for which the inhibition was 42.4% (active) in assay [1] and 83% (active) in assay [2].

Take `Cn1nnnc1Sc1ncnc2scc(-c3ccc(Cl)cc3)c12`: the figures for the inhibition in assay [1] and in assay [2] were 18.1% and 42.2%, respectively.

For the compound `CN1CCN(S(=O)(=O)c2ccc(N(C)Cc3cccc(F)c3)nc2)CC1`, the inhibition in assay [1] is -0.35%; in assay [2], -11.8%.

On to `CCC(Cc1ccccc1)NC(=O)C1CCN(c2nn3c(=O)cc(C)nc3s2)CC1` (centres undefined), for which the inhibition in assay [1] is -17.6%; in assay [2], -18.8%.

Take `CC1CCCCC12NC(=O)N(CC(=O)Nc1ccc(OC(F)F)cc1)C2=O` (centres undefined): the inhibition is -18.4% in assay [1] and -11.2% in assay [2].

`Cc1ccc(Cn2ccc(=O)c(OCc3c(Cl)cccc3Cl)c2C)cc1`: the results for the inhibition in assay [1] and in assay [2] were 11.9% and 13.3%, respectively.

The inhibition is the drop in the measured response relative to a control, in per cent.
